Results taken from PubChem BioAssay AID1159580 (chemical genetic matrix, 2015).
Values joined by “and” are separate entries in the source; they are usually repeats but may differ in a detail not shown here. Equal entries are not always repeated. The whole screen tested about 5,500 compounds, of which about 2,000 (36%) were called active. Inconclusive results (about 18%) are left out. Cut-off read from the data, not from the text of the source: active = normalized growth mostly below about 0.91 (no sharp cut-off); inconclusive = no clear call, values can overlap the other calls; inactive = mostly above about 0.92. This is one part of the list.

Assay: chemical genetic growth profiling, strain panel (AID 1159580);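 note: tested at 20 µM; growth read once vehicle control cultures reached saturation at 30 °C; 1 = growth at the plate median or of vehicle wells; lower values mean less growth of the strain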
Conditions: S. cerevisiae deletion strains, growth OD

Measured: normalized growth

COc1cc2c(cc1OC)[C@@H]1C(=O)c3ccc4oc(C(C)C)cc4c3O[C@@H]1CO2
inactive: locus YAL021C, strain ccr4, hits give low values 0.983 | locus YAL026C, strain drs2, hits give low values 0.995 | locus YAL030W, strain snc1, hits give low values 1 | locus YBL061C, strain skt5, hits give low values 0.995 | locus YBR009C, strain hhf1, hits give low values 0.992 | locus YBR021W, strain FUR4, hits give low values 1.01 | locus YBR023C, strain chs3, hits give low values 0.996 | locus YBR171W, strain sec66, hits give low values 0.999 | locus YBR229C, strain ROT2, hits give low values 1.01 | locus YBR231C, strain swc5, hits give low values 0.992 | locus YBR279W, strain paf1, hits give low values 0.996 | locus YCL011C, strain gbp2, hits give low values 0.97 | locus YCL016C, strain dcc1, hits give low values 0.993 | locus YCL029C, strain bik1, hits give low values 1.07 | locus YCL061C, strain MRC1, hits give low values 0.981 | locus YCL069W, strain vba3, hits give low values 1 | locus YCR088W, strain abp1, hits give low values 0.993 | locus YDL005C, strain med2, hits give low values 0.981 | locus YDL035C, strain GPR1, hits give low values 1.02 | locus YDL040C, strain nat1, hits give low values 0.989 | locus YDL074C, strain BRE1, hits give low values 1.04 | locus YDL101C, strain DUN1, hits give low values 1.01 | locus YDL185W, strain tfp1, hits give low values 1.01 | locus YDL192W, strain arf1, hits give low values 1.04 | locus YDR001C, strain nth1, hits give low values 0.979 | locus YDR069C, strain doa4, hits give low values 1.08 | locus YDR101C, strain arx1, hits give low values 1.02 | locus YDR137W, strain rgp1, hits give low values 0.992 | locus YDR150W, strain NUM1, hits give low values 1.02 | locus YDR159W, strain sac3, hits give low values 0.985 | locus YDR162C, strain NBP2, hits give low values 1.04 | locus YDR195W, strain ref2 0.982 | locus YDR297W, strain sur2, hits give low values 1.02 | locus YDR318W, strain mcm21, hits give low values 1.04 | locus YDR334W, strain swr1, hits give low values 0.977 | locus YDR335W, strain msn5, hits give low values 0.986 | locus YDR388W, hits give low values 1.02 | locus YDR392W, strain spt3, hits give low values 0.996 | locus YDR502C, strain sam2, hits give low values 1.03 | locus YEL003W, strain gim4, hits give low values 1.01 | locus YEL037C, strain rad23, hits give low values 0.995 | locus YEL061C, strain CIN8 (second series), hits give low values 0.984 | locus YER015W, strain faa2, hits give low values 0.99 | locus YER016W, strain bim1, hits give low values 0.971 | locus YER110C, hits give low values 1 | locus YER111C, strain swi4, hits give low values 0.977 | locus YER155C, strain BEM2 (second series), hits give low values 0.973 | locus YER155C, strain BEM2, hits give low values 1.02 | locus YER167W, strain BCK2, hits give low values 1.02 | locus YFR010W, strain ubp6, hits give low values 0.998 | locus YGL078C, strain dbp3, hits give low values 1.03 | locus YGL086W, strain mad1, hits give low values 1.02 | locus YGL167C, strain pmr1, hits give low values 0.982 | locus YGL173C, strain kem1, hits give low values 0.975 | locus YGL227W, strain vid30, hits give low values 0.982 | locus YGL240W, strain doc1, hits give low values 0.991 | locus YGL248W, strain PDE1, hits give low values 1.01 | locus YGL253W, strain hxk2, hits give low values 0.991 | locus YGR078C, strain PAC10, hits give low values 1.02 | locus YGR135W, strain pre9, hits give low values 1.08 | locus YGR252W, strain gcn5, hits give low values 1.01 | locus YHR013C, strain ard1, hits give low values 0.973 | locus YHR027C, strain rpn1, hits give low values 1 | locus YHR030C, strain SLT2, hits give low values 0.999 | locus YHR079C, strain IRE1 (second series), hits give low values 1 | locus YHR079C, strain IRE1, hits give low values 0.985 | locus YHR094C, strain hxt1, hits give low values 1.02 | locus YHR129C, strain ARP1, hits give low values 1.02 | locus YHR142W, strain chs7, hits give low values 1.01 | locus YHR200W, strain rpn10, hits give low values 1.03 | locus YIL066C, strain RNR3, hits give low values 1.02 | locus YIL073C, strain SPO22, hits give low values 1.06 | locus YIL125W, strain kgd1, hits give low values 1 | locus YIR030C, strain dcg1, hits give low values 1.05 | locus YJL092W, strain hpr5, hits give low values 0.968 | locus YJL095W, strain BCK1 (second series), hits give low values 1.01 | locus YJL095W, strain BCK1, hits give low values 1.04 and 0.981 | locus YJL115W, strain asf1, hits give low values 0.957 | locus YJL129C, strain trk1, hits give low values 0.974 | locus YJL134W, strain LCB3, hits give low values 1.01 | locus YJL154C, strain vps35, hits give low values 0.984 | locus YJL164C, strain tpk1, hits give low values 1.03 | locus YJL166W, strain qcr8, hits give low values 0.975 | locus YJL168C, strain set2, hits give low values 1.01 | locus YJL187C, strain SWE1 (second series), hits give low values 1.02 | locus YJR043C, strain POL32, hits give low values 1.02 | locus YJR066W, strain TOR1, hits give low values 0.907 | locus YKL009W, strain mrt4, hits give low values 0.918 | locus YKL068W, hits give low values 0.996 | locus YKL085W, strain MDH1 (second series), hits give low values 0.989 | locus YKL085W, strain MDH1, hits give low values 0.989 | locus YKL160W, strain elf1, hits give low values 0.99 | locus YKL190W, strain CNB1, hits give low values 1.02 | locus YKR001C, strain vps1, hits give low values 1.02 | locus YKR026C, strain gcn3, hits give low values 1 | locus YKR091W, strain srl3, hits give low values 0.984 | locus YLL001W, strain dnm1, hits give low values 0.972 | locus YLL026W, hits give low values 0.976 | locus YLL041C, strain sdh2, hits give low values 1.02 | locus YLR027C, strain aat2, hits give low values 0.999 | locus YLR039C, strain RIC1, hits give low values 1.1 | locus YLR058C, strain SHM2, hits give low values 1.01 | locus YLR102C, strain apc9, hits give low values 1.02 | locus YLR113W, strain HOG1, hits give low values 1.05 | locus YLR221C, strain rsa3, hits give low values 0.959 | locus YLR258W, strain gsy2, hits give low values 0.992 | locus YLR262C, strain YPT6 (second series), hits give low values 1.02 | locus YLR262C, strain YPT6, hits give low values 1.06 | locus YLR268W, strain sec22, hits give low values 1.02 | locus YLR320W, strain mms22, hits give low values 0.986 | locus YLR330W, strain CHS5, hits give low values 1.02 | locus YLR342W, strain FKS1 (second series), hits give low values 1.03 | locus YLR342W, strain FKS1, hits give low values 0.982 | locus YLR357W, strain rsc2, hits give low values 0.986 | locus YLR370C, strain arc18, hits give low values 0.981 | locus YLR371W, strain rom2, hits give low values 1.06 | locus YLR384C, strain iki3, hits give low values 0.993 | locus YLR418C, strain cdc73, hits give low values 1.01 | locus YML016C, strain PPZ1, hits give low values 1.02 | locus YML032C, strain rad52, hits give low values 1.01 | locus YML120C, strain ndi1, hits give low values 0.99 | locus YML124C, strain tub3, hits give low values 1.03 | locus YMR058W, strain fet3, hits give low values 0.968 | locus YMR078C, strain ctf18, hits give low values 1.02 | locus YMR125W, strain sto1, hits give low values 0.976 | locus YMR129W, hits give low values 0.985 | locus YMR205C, strain PFK2, hits give low values 0.987 | locus YMR223W, strain ubp8, hits give low values 1.01 | locus YMR231W, strain pep5, hits give low values 0.985 | locus YMR307W, strain GAS1, hits give low values 0.974 | locus YNL067W, strain RPL9B, hits give low values 1.02 | locus YNL071W, strain lat1, hits give low values 1.05 | locus YNL183C, strain NPR1, hits give low values 0.956 | locus YNL209W, strain ssb2, hits give low values 0.993 | locus YNL233W, strain BNI4, hits give low values 1.05 | locus YNL248C, strain rpa49, hits give low values 0.976 | locus YNL250W, strain rad50, hits give low values 1.02 | locus YNL271C, strain bni1, hits give low values 1.02 | locus YNL298W, strain CLA4, hits give low values 1.03 | locus YNL307C, strain MCK1, hits give low values 1.03 | locus YNL322C, strain KRE1 (second series), hits give low values 1 | locus YNL322C, strain KRE1, hits give low values 1.01 | locus YNR049C, strain mso1, hits give low values 0.982 | locus YNR052C, strain pop2, hits give low values 1.01 | locus YOL006C, strain TOP1, hits give low values 1.11 | locus YOL012C, strain htz1 0.869 | locus YOL147C, strain pex11, hits give low values 1.04 | locus YOR001W, strain rrp6, hits give low values 0.979 | locus YOR061W, strain CKA2, hits give low values 1.02 | locus YOR069W, strain VPS5, hits give low values 1.01 | locus YOR070C, strain gyp1, hits give low values 0.987 | locus YOR080W, strain dia2, hits give low values 0.965 | locus YOR083W, strain WHI5, hits give low values 0.987 | locus YOR106W, strain vam3, hits give low values 0.991 | locus YOR136W, strain idh2, hits give low values 1 | locus YOR144C, strain elg1, hits give low values 1.02 | locus YOR184W, strain ser1, hits give low values 1.05 | locus YOR231W, strain MKK1, hits give low values 0.975 | locus YOR265W, strain rbl2, hits give low values 1 | locus YOR270C, strain vph1, hits give low values 1.07 | locus YOR290C, strain snf2, hits give low values 0.978 | locus YOR316C, strain cot1, hits give low values 1 | locus YPL051W, strain arl3, hits give low values 0.985 | locus YPL078C, strain atp4, hits give low values 0.989 | locus YPL106C, strain sse1, hits give low values 1.03 | locus YPL240C, strain hsp82, hits give low values 1 | locus YPL256C, strain CLN2, hits give low values 0.988 | locus YPR119W, strain clb2, hits give low values 1.01 | locus YPR141C, strain kar3, hits give low values 1.06 | locus YPR163C, strain tif3, hits give low values 1.02 | locus YPR167C, strain met16, hits give low values 1.05 | strain wtn01, hits give low values 1.04
